Bioassay records from PubChem BioAssay.
Rows were chosen to be rich in hits. Some 2.6% of all compounds tested hit in one or more screens of this group.
TLR4-MyD88 inh = blocks binding of human TLR4 to MyD88; Cell-based TLR4-MyD88 binding inhibition assay; inhibition, % at 10 µM; 0.06% of 16,000 active; AID 811; in the data active = inhibition above about 45%
rat GALR2 ag = activates the rat galanin receptor 2 | cell-based GALR2 agonist screen | O08726 | activation, % at 10 µM | 0.5% of 16,000 active | AID 833; in the data active = activation above about 15%
S1P1 ag = activates the human S1P1 receptor; P21453; S1P1 agonist cell-based reporter assay; activation, % at 4.5 µM; 1.5% of 16,000 active; AID 1044; in the data active = activation above about 80%
OPRK1 antag MB = antagonists of human kappa opioid receptor OPRK1, Maybridge library | AID 652031 | P41145 | OPRK1 cells, antagonist mode, fluorescence readout | 0.4% of 16,000 active | inhibition, % at 9 µM; in the data active = inhibition above about 50%
Target sequence (P41145 whole entry, looked up): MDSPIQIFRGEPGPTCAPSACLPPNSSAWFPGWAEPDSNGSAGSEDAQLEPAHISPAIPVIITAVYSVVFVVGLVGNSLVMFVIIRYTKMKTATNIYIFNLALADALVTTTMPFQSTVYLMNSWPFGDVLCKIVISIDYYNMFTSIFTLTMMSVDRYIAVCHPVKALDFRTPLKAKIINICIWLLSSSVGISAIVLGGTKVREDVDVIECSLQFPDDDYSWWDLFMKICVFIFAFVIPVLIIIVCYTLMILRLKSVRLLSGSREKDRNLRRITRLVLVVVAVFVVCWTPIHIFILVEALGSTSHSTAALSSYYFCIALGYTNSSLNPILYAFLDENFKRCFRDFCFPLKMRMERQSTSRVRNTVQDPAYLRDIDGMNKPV
A number is an active result; i = inactive; nt = no result shown.

SMILES	TLR4-MyD88 inh	rat GALR2 ag	S1P1 ag	OPRK1 antag MB
O=C1NC(=S)S/C1=C\c1cc([N+](=O)[O-])ccc1Sc1ccc(C(F)(F)F)cn1	i	i	108.1	i
NC(N)=NS(=O)(=O)c1c(Cl)cc(C(F)(F)F)cc1Cl	i	i	i	i
COc1ccc(OC)c(NC(=O)C(=O)NC2CC(C)CC(C)(C)C2)c1 (stereo not drawn)	i	i	i	i
CCCS(=O)(=O)c1cnc2cc(C3CC3)nn2c1N	i	i	i	i
Cc1cc(C)c(C(=O)Nc2cccnc2)c(CC(C)(C)C(=O)O)c1	i	i	81.7	i
N#Cc1nc(=O)n(-c2ccc(OC(F)(F)F)cc2)c(N)c1N=Cc1ccc(C(F)(F)F)cc1	i	i	105.7	i
Cc1ccc(C)n1-c1cccc([N+](=O)[O-])c1	i	i	i	i
CSC1=C(C#N)C(=C(C#N)C#N)NC(c2ccccc2)=N1	i	i	i	i
O=C(c1ccc(Cl)cc1)n1ccc(-c2cccc([N+](=O)[O-])c2)n1	i	26.2	i	i
CCOC(=O)Nc1ccccc1C(=O)OC	i	i	i	i
COc1ccc(C(=O)OCC(=O)c2ccc(Cl)cc2)cc1	i	i	i	i
N/C(=N\OC(=O)C(Cl)Cl)c1cccc(Cl)c1Cl	i	i	i	i
O=C(O)C(F)(F)C(F)(F)C(=O)NCc1cccc(Cl)c1	i	i	i	50.5
COc1cc(NC(=O)c2cc(OC)c(OC)c(OC)c2)c(OC)cc1Cl	i	i	i	i
CC(C)(C)OC(=O)N1CCN(C(=O)c2cccs2)CC1	i	i	i	i
Cn1c2c(c3ccccc31)/C(=N/O)CCC2	i	i	i	i
COc1cccc(C=NC2CCN(Cc3ccccc3)CC2)c1OC	i	i	i	i
CSc1sc(C(=O)NCC2CC2)cc1S(=O)(=O)C(C)C	i	17.1	i	i
O=C1NC(=S)S/C1=C/c1ccc(Sc2ccc(Cl)cc2)c([N+](=O)[O-])c1	i	i	i	i
COC(=O)c1ccc(/N=C/N(C)C)o1	i	i	i	i
COc1ccc2[nH]c(=S)[nH]c2c1	i	i	i	i
CCOc1ccccc1/C=N/NC(=O)N/N=C/c1ccccc1OCC	i	i	i	i
O=[N+]([O-])c1ccc(C2=NN(c3ccccc3)C(c3ccco3)C2)cc1 (stereo not drawn)	70.4	i	i	86.6
O=C(Oc1cccc2c1CCC2=O)c1ccccc1	i	i	i	i
O=C(NCC(O)COCc1ccccc1)c1ccccc1 (stereo not drawn)	i	29.1	i	i
SMILES	TLR4-MyD88 inh	rat GALR2 ag	S1P1 ag	OPRK1 antag MB
c1ccc(-c2[nH]c3ccccc3c2-c2ccccc2)cc1	i	i	i	i
Cn1nc(-c2ccccc2)c(O)c(N=Nc2ccccc2)c1=O	i	i	i	i
Cc1cc(NC(=O)CN2CCOCC2)n(-c2ccccc2)n1	i	137.1	i	i
O=S(=O)(Nc1ccc(C(F)(F)F)cc1Cl)c1cc(Br)c(Cl)s1	i	i	113.1	i
Cc1[nH]n(C)c(=O)c1N=Nc1ccc(C(C)C)cc1	i	i	101.7	i
CN(C)/C=C/C=c1/c(=O)c2cccc3cccc1c32	i	i	102.0	i
CC1CCCN(c2ccc([N+](=O)[O-])cc2)C1 (stereo not drawn)	i	i	i	i
Cc1c(C(=O)Oc2cccc(C(F)(F)F)c2)n(C)oc1=O	i	56.3	i	i
COC(=O)c1cc(NC(=O)c2c(Cl)cccc2Cl)ccc1N1CCOCC1	i	i	i	i
Oc1[nH]c2ccccc2c1N=Nc1nnc(-c2ccccc2)c(-c2ccccc2)n1	i	i	96.2	i
COc1ccc(CCNC(C#N)c2ccco2)cc1OC (stereo not drawn)	i	i	105.0	i
Oc1ccccc1/C=N/NC(=S)Nc1cccc(Cl)c1	i	i	i	i
CO[C@H]1O[C@H](CO)[C@@H](O)[C@H](O)[C@@H]1O	i	i	i	i
O=[N+]([O-])c1cnc(Sc2ccc(C(F)(F)F)cn2)s1	i	i	i	i
CC1COC(c2cccc([N+](=O)[O-])c2)N1 (stereo not drawn)	i	i	i	56.1
c1ccc(-c2nc(-c3ccc(-c4ccon4)s3)no2)cc1	i	i	87.2	i
O=S(=O)(c1cc(Br)c(Cl)s1)N1C=CC(C(F)(F)F)=NCC1	i	i	i	i
CC(C)(C)c1cc(C(=O)NCc2ccc(C#N)cc2)n(Cc2ccccc2)n1	i	i	i	i
Nc1c(C(=O)c2ccccc2)sc2nsc(SCCN3CCCC3)c12	i	i	i	76.3
Cc1ccc(S(=O)(=O)/C=C/c2ccc([N+](=O)[O-])o2)cc1	i	i	i	i
Cc1cc(C)c(/C=C(\C#N)C(=O)c2cccs2)[nH]1	i	i	i	i
CCOC(=O)c1csc(Cc2ccc(-c3csnn3)cc2)n1	i	i	i	i
CC1(C)C(=O)N(CNc2ccc(F)cc2)C(=O)N1C(=O)c1ccc(Cl)cc1	i	i	i	i
O=C(Oc1cccc2c1C(=O)C=CC2=O)c1ccccc1	i	i	102.0	i
CC(C)(C)c1cc(C(=O)NNC(=S)Nc2ccccc2)n(Cc2ccc(Cl)cc2Cl)n1	i	i	101.0	i
SMILES	TLR4-MyD88 inh	rat GALR2 ag	S1P1 ag	OPRK1 antag MB
CC(C)(C)c1ccc(NC(=O)c2ccc(N3C(=O)CSCC3=O)cc2)cc1	nt	i	93.5	i
Cc1c(C(=O)NNc2cc(C(F)(F)F)ccc2Cl)n(C)oc1=O	i	i	i	i
O=S(=O)(O)c1ccc2[nH]c(=S)[nH]c2c1	i	60.3	i	i
COc1ccc(CCNC(=O)c2ccccc2)cc1OC	i	i	i	i
O=C(Nc1ccc(F)c(Cl)c1)c1cc(Br)ccc1O	i	i	109.4	69.6
C#CC(CC)(CC)N=Cc1cc(Br)ccc1OCC	i	i	122.7	i
Cc1c(C)c(C)c(S(=O)(=O)NCCCN2CC(C)OC(C)C2)c(C)c1C (stereo not drawn)	i	i	i	i
CC(=O)Nc1ccc(NC(=O)c2c(Cl)cccc2Cl)c(C)c1	i	41.2	i	i
CCC/C(O)=C(\C=N\c1ccc(C(=O)OC)o1)C(=O)OCC	i	i	82.7	i
COc1ccccc1C1CCN(Cc2ccc3c(c2)CCC(C)(C)O3)CC1	i	i	i	75.2
COC(=O)c1cc(NC(=O)/C=C/c2ccc(OC)c(OC)c2Cl)ccc1N1CCOCC1	i	i	84.6	i
Cc1nnsc1C(=O)Nc1ccccc1SCc1cccc(C(F)(F)F)c1	i	i	88.2	i
CCN1CCCC1CNC(=O)NC(=O)c1ccc([N+](=O)[O-])cc1 (stereo not drawn)	i	i	85.4	i
Nc1c(Cl)cc(C(=O)Nc2cc(Cl)c(Cl)cc2Cl)cc1Cl	i	16.6	i	i
O=C(NCc1ccc(C(F)(F)F)cc1)c1cc(Cl)cc(Cl)c1	i	i	i	i
Cn1c(-c2ncc(C(F)(F)F)cc2Cl)n[nH]c1=S	i	i	92.9	i
Oc1c(Cl)cc(Cl)cc1/C=N/NC(=S)NC1CC2CCC1C2 (stereo not drawn)	i	51.0	i	i
Cn1nc(C(C)(C)C)cc1C(=O)Nc1cccnc1	i	i	i	i
O=C(Nc1ccc(Cl)cc1)OCc1ccc(C#Cc2ccccc2)s1	i	i	i	i
COc1cc(C(=O)NC2CC(C)CC(C)(C)C2)cc(OC)c1OC (stereo not drawn)	i	i	108.8	i
CC(=O)/C(=C\N(C)C)SCc1ccccc1C	i	i	96.6	i
CC1=NN(C)C(=O)/C1=C/N(C)C	i	i	i	i
